Laboratory results from ChEMBL document CHEMBL3988442, “University of Dundee, Small-Polar-MMV Screening Library” (2021).
In all, about 48,000 compounds went through this assay and about 13,000 (27%) showed an effect of 50% or more. Some of the results follow.

What follows are molecules tested on Wolbachia pipientis (assay: Anti-Wolbachia Cell-Based Screen). Conditions: 5 µM.
Type: functional
Set-up: scale not given: in the data most compounds retested in dose-response had high values

SMILES | Percent Effect [%]
O=C(C1CN(Cc2ccsc2)Cc2ccnn2C1)N1CCCC1.O=C(O)C(F)(F)F.O=C(O)C(F)(F)F (stereo not drawn) | 5.087
CC(=O)Nc1cccc2c1ccn2CC(=O)Nc1nc[nH]n1 | 99.64
Cc1nc(Nc2ccc(Cl)cn2)sc1C(=O)NC(C)C | 4.933
CCOc1ccc(C(=O)NCc2ccnc(N3CCN(C)CC3)c2)cn1 | 4.898
COc1ccc(C[C@@H]2CC[C@H](CN(C)C3CCN(C)CC3)O2)cc1 | 15.35
CCn1ncc2c1CCCC2NCc1cc(Cl)c(OC)c(OC)c1 (stereo not drawn) | -1.567
CCn1cc2c(n1)CN(S(=O)(=O)c1cccnc1)CC2COC.O=C(O)C(F)(F)F (stereo not drawn) | -12.46
O=C(CC1CC1)N1CCC(O)(CN2CCN(c3ccccc3)CC2)C1 (stereo not drawn) | 113.7
CC(C)NC(=O)N1CCCC2(CC(C(=O)Nc3ccccc3)=NO2)C1 (stereo not drawn) | 111.3
Cc1cnc(C(=O)N[C@H]2CN(CCS(C)(=O)=O)C[C@@H]2C2CC2)cn1 | 4.986
CN(C)S(=O)(=O)N1C[C@H]2CCC[C@@]2(COc2cccnc2)C1.O=C(O)C(F)(F)F | 5.762
CN(C)C(CNC(=O)N(Cc1ccco1)C1CC1)c1cccs1 (stereo not drawn) | 11.82
CC(C)c1nnc(NC(=O)Cc2csc(-c3nnc[nH]3)n2)s1 | 3.837
COCc1ncn2c1CN(S(=O)(=O)c1cccs1)CCC2 | -6.89
CCN(Cc1nc2c(cnn2C)c(=O)[nH]1)c1ccc(OC)c(OC)c1 | 11.95
Cc1ccc(F)cc1-n1c(CCCN2CCOCC2)n[nH]c1=O | 109.2
CCn1cc(S(=O)(=O)NC2CCCN(CCCc3ccccc3)C2)cn1 (stereo not drawn) | -6.071
CC(C)(NS(C)(=O)=O)c1nc(-c2ccc(F)cc2Cl)no1 | 95.59
O=S(=O)(N1CCOCC1)N1CCc2sccc2C1 | 7.177
CCc1nc(CCn2ccnc2-c2nccn2C)no1 | -9.052
CCc1ccc(C(C)NCc2nccn2Cc2ccccc2)o1 (stereo not drawn) | -9.423
Cc1ccc(C(C(=O)NCCc2nc(C)cc(=O)[nH]2)N(C)C)cc1 (stereo not drawn) | -13.39
Cc1noc(C2CCCN(C(=O)c3ccc(Cl)cc3F)C2)n1 (stereo not drawn) | -0.5657
CN(Cc1cc(Br)cn1C)C(=O)c1ccon1 | -0.2013
COCCNC(=O)c1cc(S(=O)(=O)N2CCCCC2)cs1 | 0.5112

SMILES | Percent Effect [%]
COc1cc(N2CCN(Cc3ccsc3)C(CCO)C2)nc(N)n1 (stereo not drawn) | 10.71
CN(C)Cc1cn(CC2CCCN(c3nccc4occc34)C2)nn1 (stereo not drawn) | -7.203
CCN1Cc2nccn2CC(COCc2csc(C)n2)C1.O=C(O)C(F)(F)F.O=C(O)C(F)(F)F (stereo not drawn) | 99.32
OCC1(O)CCCN(Cc2noc(-c3ccccc3)n2)C1 (stereo not drawn) | 97.27
Cn1cc(C(=O)N2CC[C@H](N3CCOCC3)[C@H](CCCO)C2)cn1 | -10.44
O=C(NC(Cc1ccsc1)c1nccs1)C1CCOCC1 (stereo not drawn) | -7.907
Cc1nc2nc(C)c3c(=O)n(-c4ccn[nH]4)ccc3n2n1 | 1.096
NC(=O)c1ccc(CN2CCCC(O)C2)cc1 (stereo not drawn) | 1.38
CC(C)NC(=O)N1CC[C@H]2N(C)CC[C@@]2(C(=O)Nc2cccnc2)CC1 | 104
COc1c(C2CCCN2C(=O)c2ccnc(C)n2)c(C)nn1C (stereo not drawn) | 135.1
Cc1ccccc1N1CCN(C(=O)c2cccnc2-n2cncn2)CC1 | 25.7
CS(=O)(=O)NC1CCCN(C(=O)Nc2cccnc2)C1 (stereo not drawn) | 122.7
CN(C)CCOCC1CN(C(=O)c2ccccn2)Cc2ccnn2C1 (stereo not drawn) | -6.376
Cc1cc(C(=O)N2CC(=O)Nc3cnccc32)c(Cl)cc1F | -6.598
CC1c2ncc(COc3cccnc3)n2CCN1Cc1cnn(C)c1.O=C(O)C(F)(F)F.O=C(O)C(F)(F)F (stereo not drawn) | 101.1
CC(=O)NC1CCN(c2nc(N(C)C)nc3c2CCCC3)CC1 | 10.24
CCN1CC(CN(C)c2cc(C)nc(N)n2)Oc2ccccc21 (stereo not drawn) | 10.5
CC(NC(=O)NCCNc1cccc(F)c1C#N)c1nccs1 (stereo not drawn) | -8.965
CSCCC(=O)N1CCC(c2nnc(CN(C)CCO)n2C)CC1 | 26.9
COc1ncccc1NC(=O)NC(C)(C)c1ncc(C)s1 | 4.256
Cn1cc(C[C@H]2[C@H](O)CCN2C(=O)C2CCCC2)cn1 | -2.611
COc1ccc(OC)c(C(=O)N2CCC(Nc3cccnc3)CC2)c1 | 94.46
Cc1oncc1C(=O)N1CCC2(CCN(Cc3cccnc3)C2=O)C1.O=C(O)C(F)(F)F (stereo not drawn) | 107.4
Cc1cnccc1N1CCN(C(=O)C2CC3(CCNCC3)CN2)CC1 (stereo not drawn) | 31.13
O=C(O)c1ccccc1C1CCN(C2Cc3ccccc3C2)C1 (stereo not drawn) | 0.3893

SMILES | Percent Effect [%]
COc1ccccc1CC(=O)N1CC[C@@]2(CCCO2)[C@@H](OC)C1 | 3.075
COC(=O)c1cccn1C1CCN(Cc2cnc3ccccn23)CC1 | 132
O=C(NC1CCCN(c2ccccc2Cl)C1)c1nc(=O)[nH][nH]1 (stereo not drawn) | 109.8
O=C(CN1C=Nc2ccccc2S1(=O)=O)NC1CCCCC1 | -27.98
Cn1cc(CNC2CCc3c(ccc(=O)n3Cc3ccncc3)C2)cn1.O=C(O)C(F)(F)F.O=C(O)C(F)(F)F (stereo not drawn) | 101.4
CC(C)C1CN(S(=O)(=O)C2CC2)CCCN1Cc1ccc(F)cc1 (stereo not drawn) | -0.9864
COc1ccccc1OC1CN(C(=O)C(c2ccccc2F)N(C)C)C1 (stereo not drawn) | 10.69
Cc1ncccc1OC1(C(=O)NCCCN2CCOCC2)CCNCC1 | -8.588
CN(C)CCn1c([C@@H]2CCCO2)cc2cccnc21.Cl | 90.46
Cc1noc(C(C)C)c1C(=O)NCCC(=O)N1CCCCC1 | 90.26
O=c1cc2c(nn1CN1CCN(c3ccccc3)CC1)CCC2 | 10.03
Cc1cc(C)n(CCNCc2cc(-c3ccc(Cl)cc3)c[nH]c2=O)n1 | 101
Cc1ccc(=O)n(CC2(O)CCN(Cc3cnn(C)c3)CC2)n1 | 99.25
CN(C)C(=O)N1Cc2ncn(C)c2C(COCC2CCOCC2)C1.O=C(O)C(F)(F)F (stereo not drawn) | -8.2
CCOC1CCN(C(=O)c2ccc(-n3ncc(C#N)c3N)cc2)CC1 | -10.17
CNC(=O)CS(=O)(=O)NC1CCC(C)CC1 (stereo not drawn) | 97.23
Cc1nn(C)c(N(C)C)c1CNC(C)c1cccnc1 (stereo not drawn) | 9.889
CC(C)(C)CC(=O)N[C@@H]1CO[C@H](CNC(=O)c2ccncc2)[C@H]1O | -7.962
CC(C)n1nc(CN2CCCC2)c2c1CN(CC1CC1)CC2.O=C(O)C(F)(F)F.O=C(O)C(F)(F)F | 114.1
COC[C@H]1CC[C@H]2[C@H](CCN2S(=O)(=O)Cc2ccccc2)O1 | -8.908
COc1ccc(C(=O)O)c(OCC(=O)NC(C)c2ccc(F)cc2)c1 (stereo not drawn) | -5.25
CC(C)(C(=O)NCc1n[nH]c(=O)[nH]1)c1ccc(F)cc1 | 1.866
Nc1nc2c(c(NC(=O)Nc3ccc(Cl)c(Cl)c3)n1)CCCC2 | 4.347
CCN(CC)CC1CN(Cc2ccc(C)s2)Cc2nccn2C1.O=C(O)C(F)(F)F.O=C(O)C(F)(F)F (stereo not drawn) | -7.962
Cc1nc(C)n(CC2CCCN2c2ccnc(-c3ccccc3)n2)n1 (stereo not drawn) | 6.693

SMILES | Percent Effect [%]
Cn1nc(CN2CCCC2)c2c1CN(C(=O)c1cnccn1)CC2 | -11.87
CCc1nsc(N2CCC3(CC2)OCCO3)n1 | -6.104
Cc1c(CN2CCc3[nH]cnc3C2C(=O)O)[nH]c2ccc(F)cc12 (stereo not drawn) | 4.217
Cn1c(CO)cnc1SC(C(N)=O)c1ccccc1 (stereo not drawn) | -6.292
CC(C)CCN1CCc2c(C(=O)N(C)Cc3ccccn3)nn(C)c2C1.O=C(O)C(F)(F)F.O=C(O)C(F)(F)F.O=C(O)C(F)(F)F | 7.035
CCCC1(CNCc2ncc[nH]2)CCC1 | -4.212
CC(C)(N)CN1CCC(c2nnc(CN3CCCC3)n2C2CC2)CC1 | -7.57
O=C(O)C(F)(F)F.O=C(O)C(F)(F)F.c1ccc(N2CC[C@H](OCC3CC3)[C@@H]2Cc2cccnc2)nc1 | 102.1
CO[C@@H]1CCN(Cc2cccs2)[C@H]1Cc1ccncc1 | 4.278
CC(C)c1nc(CNc2nccc(CCC(F)(F)F)n2)cs1 | -5.11
O=c1c2cccc(C(F)(F)F)c2ncn1C1CCNC1 (stereo not drawn) | -5.057
CCOCCN1CCN(Cc2coc(-c3cccc(F)c3)n2)CC1 | 74.94
Cn1cc(Br)cc(NC(=O)CC(C)(C)C)c1=O | 3.241
COCCC(=O)N1CCCC1c1cccc(C)c1C (stereo not drawn) | 3.518
Cc1nc(CCCNC(=O)c2c(F)cc(F)cc2F)n[nH]1 | 108.5
COC1CCN(S(=O)(=O)N2CCCC(c3cccc(C(=O)O)c3)C2)CC1 (stereo not drawn) | 12.84
Cl.Cl.c1csc(CN2CCc3c(CNc4nncs4)cncc3C2)c1 | 13.01
CNC(=O)C(C)NC(=O)c1cc(COc2ccc(OC)cc2Cl)[nH]n1 (stereo not drawn) | -6.822
Cc1ccc2[nH]c(=O)cc(C(=O)NCCCn3nccc3C3CC3)c2c1 | -8.543
O=C(C1COc2ccccc2C1)N(CCO)Cc1ccccc1 (stereo not drawn) | 3.539
Cc1ccc(Nc2ncnc3c2CCN(CC2CCOC2)CC3)cc1.O=C(O)C(F)(F)F (stereo not drawn) | -7.327
OCC1CCCN(c2ncnc3c2Cc2ccccc2OC3)C1 (stereo not drawn) | 5.574
O=C(NCCNc1ncccn1)c1ccc(-c2ccco2)[nH]c1=O | 7.88
